Bioassay records from PubChem BioAssay.
Hits are enriched below; roughly 2.8% of the tested compounds scored in any of these assays.
EP2 modulator: modulators of human EP2 prostaglandin E2 receptor; 260,000 tested, 0.83% active; induction, % at 25 µM; EP2-expressing cells, cAMP HTRF FRET, PGE2 co-stimulation; P43116;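 active = compounds whose cAMP rise, as percent of the full-agonist control response, exceeds 60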;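 note: rat C6 glioma line stably carrying human EP2 under a CMV promoter; the protocol text gives 20 µM as final concentration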
Wee1 stabilizer: blocks degradation of human Wee1 kinase; P30291; HeLa Luc-Wee1K328M stability, luciferase luminescence; 100% = proteasome inhibitor MG132 effect; reporter increase, % at 5 µM; 220,000 tested, 1.2% active;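 active = activation above the mean of all tested compounds plus 3 SD, set per screening run, cut at about 8.8% in these data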;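 note: cells exposed to compound for 20 h before luminescence read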
p47phox inh: blocks human p47phox regulatory protein of NADPH oxidases. p47phox/p22phox peptide binding, fluorescence polarization, 2 h. inhibition, % at 24.7 µM. 220,000 tested, 0.53% active;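 active = inhibition above about 30%, limit read from the data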
Target sequence (P14598 whole entry, looked up): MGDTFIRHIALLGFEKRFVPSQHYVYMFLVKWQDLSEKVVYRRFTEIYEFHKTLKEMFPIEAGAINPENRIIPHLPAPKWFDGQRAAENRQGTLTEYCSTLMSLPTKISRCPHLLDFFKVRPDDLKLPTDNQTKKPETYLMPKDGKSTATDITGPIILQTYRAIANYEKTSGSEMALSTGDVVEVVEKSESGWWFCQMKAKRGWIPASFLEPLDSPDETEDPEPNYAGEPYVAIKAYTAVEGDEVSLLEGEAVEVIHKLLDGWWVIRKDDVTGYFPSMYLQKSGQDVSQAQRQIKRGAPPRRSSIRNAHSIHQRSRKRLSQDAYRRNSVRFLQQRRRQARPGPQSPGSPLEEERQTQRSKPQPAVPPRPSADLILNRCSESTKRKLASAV
EP2 antag: blocks the human prostaglandin E2 receptor EP2; inhibition, % at 25 µM; C6 glioma cells expressing human EP2, cAMP TR-FRET; cells stimulated with saturating PGE2; 260,000 tested, 0.52% active;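 active = percent inhibition above 40 after rounding to a whole number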;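 note: rat C6 glioma host cells with rolipram phosphodiesterase inhibitor present; the protocol text gives 20 µM as final concentration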
Furin inhibitor: human furin inhibition; 220,000 tested, 0.061% active; P09958; inhibition, % at 20 µM or 30 µM; purified furin, fluorogenic substrate cleavage; AID 463115; in the data active = inhibition above about 25%
HSV augment: HSV replication enhancement. maximum fold increase. HSV replication augmentation in cells, fold increase. 220,000 tested, 0.005% active. AID 1956; in the data active = maximum fold increase above about 1.5; tested in PC3 cells
EP2 cAMP induct: EP2 receptor cAMP induction, counter-screens negative. shares compounds with EP2 modulator. C6 glioma EP2 cells, cAMP HTRF induction; plus low (about EC15) PGE2 agonist. calls only at 20 µM (by protocol). 1,300 tested, 47% active. AID 1080;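 active = cAMP induction above 50% in the main assay while under 30% in all four parallel counter assays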;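 note: rat C6 glioma cells stably expressing human EP2 receptor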
Of the large screens only hits and unclear results are named; the others gave an inactive call (follow-up assays come after a bar, where shown); ! = not active in a repeat.

O=C(NCCc1nc(-c2cccnc2)n[nH]1)c1nccc2ccccc12	none (no result: Wee1 stabilizer, p47phox inh, Furin inhibitor, HSV augment)
COc1cc(-c2nc3cnccn3c2NCc2cccs2)ccc1O	none (no result: Wee1 stabilizer, p47phox inh, Furin inhibitor, HSV augment)
COc1ccc(CN2CCn3c(CO)nnc3C2)cc1OCc1ccc(F)cc1	none (no result: Wee1 stabilizer, p47phox inh, Furin inhibitor, HSV augment)
CC(C)CCn1c(O)c(N=NC(=O)c2ccco2)c2ccccc21	EP2 modulator 72.7 | EP2 cAMP induct inactive
O=C(Nc1ccccc1N1CCCCC1)c1ccc(Cl)c([N+](=O)[O-])c1	none | EP2 cAMP induct active
Oc1ccc2ccccc2c1Cc1c(O)ccc2ccccc12	EP2 modulator 70 (no result: Wee1 stabilizer, p47phox inh, Furin inhibitor, HSV augment) | EP2 cAMP induct inactive
CC(C)c1nc(Cl)c(C#N)c2c1CSC(C)(C)C2	EP2 modulator 73.5 | EP2 cAMP induct active
CC1CCCCN1C(=O)/C(=C\c1ccccc1)c1ccccc1 (centres undefined)	EP2 modulator 69.3 | EP2 cAMP induct inactive
O=C(Nc1cccc(Cl)c1N1CCCCC1)c1ccc2c(c1)OCCO2	EP2 modulator 74 | EP2 cAMP induct inactive
Cc1ccc2nc(-c3ccc(NC(=S)NC(=O)C(C)C)cc3)sc2c1	none
Cc1ccc2[nH]c(=O)c(CN(Cc3nnnn3Cc3ccco3)C3CCCCC3)cc2c1	none (no result: Wee1 stabilizer, p47phox inh, Furin inhibitor, HSV augment)
CC(=O)NC1(c2ccc(F)cc2)CCN(Cc2oc3ccccc3c2C)CC1	none (no result: Wee1 stabilizer, p47phox inh, Furin inhibitor, HSV augment)
COc1cc(OC)cc(-c2nc(N)n[nH]2)c1	EP2 modulator 68 | EP2 cAMP induct inactive
NS(=O)(=O)c1ccc(N=Nc2c(=O)[nH]n3c(=O)c4c([nH]c23)CCCC4)cc1	none
CC(C)(Sc1ccc(CCN(CCCCC2CCCCC2)C(=O)NC2CCCCC2)cc1)C(=O)O	EP2 modulator 66.5 (no result: Wee1 stabilizer, p47phox inh, Furin inhibitor, HSV augment) | EP2 cAMP induct inactive
C=CCc1cc(C=O)cc(OC)c1OCc1ccc(Cl)cc1	EP2 modulator 83.1 | EP2 cAMP induct active
O=C1/C(=C\c2cccc(C(F)(F)F)c2)Sc2ccccc21	none (no result: Wee1 stabilizer, p47phox inh, Furin inhibitor, HSV augment)
CCC1OC2(C)OC(=N)C1(C#N)C(C#N)(C#N)C2c1ccccc1 (centres undefined)	HSV augment inconclusive
CSc1nc(Oc2ccc(F)cc2)c2ccccc2n1	EP2 modulator 68 | EP2 cAMP induct active
COc1ccc(-c2nn(C)c3sc(C(=O)NCc4ccco4)cc23)cc1OC	none
CCN(CC)P(=O)(Nc1ccccc1Br)c1ccc(N(C)C)cc1NC(=O)c1ccco1 (centres undefined)	EP2 modulator 65.9 | EP2 cAMP induct inactive
Cc1cc(C)c2c(N)c(C(=O)c3ccc(Cl)cc3)sc2n1	none
Cc1cc2cc(CN(Cc3nnnn3C3CCCCC3)CC3CCCO3)c(=O)[nH]c2cc1C (centres undefined)	EP2 modulator 65! | EP2 cAMP induct inactive
CC(CCC(=O)O)[C@H]1CCC2C3C[C@H](O)[C@@H]4C[C@H](O)CC[C@]4(C)C3CC[C@@]21C (some centres undefined)	none (no result: Wee1 stabilizer, p47phox inh, Furin inhibitor, HSV augment)
O=S(=O)(c1ccccc1)N(Cc1nc(-c2ccccc2)no1)C1CCCCC1	EP2 modulator 83 | EP2 cAMP induct active
C=CCn1c(SCC(=O)Nc2ccccc2C)nnc1-c1ccncc1	none
CC(C(=O)Nc1cccc2c1CCCC2)n1nc(-c2cccs2)cc(N)c1=O (centres undefined)	none (no result: Wee1 stabilizer, p47phox inh, Furin inhibitor, HSV augment)
CCOC(=O)C1=C(C)OC(N)=C(C#N)C1c1cc2ccc(C)c(C)c2[nH]c1=O (centres undefined)	none (no result: Wee1 stabilizer, p47phox inh, Furin inhibitor, HSV augment)
Cc1ccc(N(C(=O)c2snc(C(N)=O)c2N)C(C(=O)NCCC(C)C)c2ccco2)cc1 (centres undefined)	EP2 modulator 77.8 | EP2 cAMP induct inactive
COc1cnc(N(C)C)nc1Sc1cccc(Cl)c1	EP2 modulator 75.7 | EP2 cAMP induct active
C=C(C)CNC(=S)N/N=C/C1=CCC2CC1C2(C)C (centres undefined)	none
COc1cc(OC)c2c(OC)c(-c3ccc4c(c3)OCO4)c(=O)oc2c1	EP2 modulator 62 (no result: Wee1 stabilizer, p47phox inh, Furin inhibitor, HSV augment) | EP2 cAMP induct inactive
Fc1ccccc1Nc1nc2c(s1)CCc1ccccc1-2	EP2 modulator 79.2 | EP2 cAMP induct active
CCOC(=O)c1c(C2COc3ccccc3O2)csc1N (centres undefined)	EP2 modulator 70.2 | EP2 cAMP induct active
Cc1cc(-c2ccccc2)nc2cc(C(=O)N(Cc3ccccc3)Cc3ccccc3)nn12	EP2 modulator 72 | EP2 cAMP induct active
COc1ccc(CSC2=C(C#N)C(=O)NC3(CCCCC3)S2)cc1	none (no result: Wee1 stabilizer, p47phox inh, Furin inhibitor, HSV augment) | EP2 cAMP induct inactive
